Test results taken from ChEMBL document CHEMBL3988442, “University of Dundee, Small-Polar-MMV Screening Library” (2021).
Out of some 48,000 compounds screened, about 13,000 (27%) showed an effect of 50% or more. The list shows a part of the results.

The compounds below were run on Wolbachia pipientis (assay: Anti-Wolbachia Cell-Based Screen). Details: 5 µM.
Format: functional
Design: scale not given: in the data most compounds retested in dose-response had high values

Row | Structure (SMILES) | Percent Effect [%]
1 | COCC1CN(C(=O)C2=CCCC2)Cc2cnn(CC3CC3)c21 (stereo not given) | -0.9151
2 | O=C1CC(C(=O)N2CCc3sccc3C2)CN1Cc1cccnc1 (stereo not given) | -4.394
3 | Cc1nc(C2CCCN2CCCNS(C)(=O)=O)no1 (stereo not given) | 5.107
4 | O=C1CCCN1CCCC(=O)N1CCCCC1c1ccc(F)cc1 (stereo not given) | -8.614
5 | CCC1CN(C(=O)Cc2coc(-c3ccccc3)n2)CCO1 (stereo not given) | -15.78
6 | CCCc1n[nH]c(C2CN(C(=O)CCn3ccccc3=O)CCO2)n1 (stereo not given) | 104.2
7 | O=C(O)c1ccccc1C1CCN(C2CCN(c3ccccc3)CC2)C1 (stereo not given) | 1.292
8 | CC(=O)c1ccc(N2CCN(C(=O)NCc3cc[nH]n3)CC2)cc1 | 106.6
9 | CC1CCN(C(=O)CSCCN2CCOCC2)CC1 | 94.74
10 | CCCN(CCc1ccccn1)C(=O)CCc1cnn(C)c1 | 95.46
11 | CS(=O)(=O)N1CCC(NC(=O)COc2ccc(Br)cc2Cl)CC1 | 124.9
12 | O=C(Nc1ccccc1CCO)c1cccc(CN2CC[C@H](O)C2)c1 | -8.564
13 | Cn1nccc1C(=O)N1CCC(n2cc(-c3ccsc3)nn2)CC1 | -17.39
14 | O=C(O)C(F)(F)F.O=C(O)C(F)(F)F.O=C1[C@@H]2CCN(C3CCOCC3)C[C@@H]2OCCN1Cc1cccnc1 | 1.497
15 | Cc1cc(N(C)Cc2snnc2C)nc(-c2cccnc2)n1 | 5.151
16 | CN(Cc1ccc2nsnc2c1)CC1(O)CCNC1 (stereo not given) | 4.818
17 | Cc1ccc(N(C)CC(O)COCc2ccccc2F)c(C)c1 (stereo not given) | 0.5576
18 | Cn1ccc(NC(=O)NC2CCCN(c3ccccc3Cl)C2=O)n1 (stereo not given) | 10.36
19 | COc1cccc(C(=O)N2CCCC2c2ncc3c(n2)CCN(C)C3)c1 (stereo not given) | 114.1
20 | O=C(Nc1ccnn1C1CCCC1)c1ccc(NC2CC2)nc1 | -4.734
21 | CN(C)c1ccccc1C(=O)N1CCOC2(CNCCOC2)C1 (stereo not given) | -52.05
22 | Cc1cc(C)cc(OCCC(=O)N2CCOCC2c2ncon2)c1 (stereo not given) | -11.58
23 | O=C1N[C@@H]2CCN(C(=O)C3CCC3)[C@@H]2C(=O)N1c1ccc(F)cc1 | 10.21
24 | COCC1CC2(CCN(C(=O)c3ccc(F)c(Cl)c3)CC2)CO1 (stereo not given) | -3.157
25 | Cc1c(-c2c(-c3ccccc3)ncn2[C@@H](C(=O)O)[C@H](C)O)cnn1C | -13.76
26 | Cc1cn2c(n1)CCC(NC(=O)CCC(F)(F)F)C2 (stereo not given) | 10.47
27 | CCc1nc(CC(=O)N2CCCC2c2c(C)nn(C)c2OC)cs1 (stereo not given) | 118.7

Row | Structure (SMILES) | Percent Effect [%]
28 | Cc1n[nH]cc1CNC1(Cc2ccc(Br)cc2)CCCCC1 | 13.31
29 | O=S(=O)(CCC1CCCO1)NCc1ncc(-c2ccccc2)o1 (stereo not given) | -10.29
30 | CN(CCCc1nccn1C)C(=O)C1CCN(C(=O)C2CCC2)CC1 | 9.591
31 | Cc1nc(CN2CCO[C@H]3CN(C(=O)c4cccn4C)C[C@H]32)cs1 | 4.285
32 | O=C(O)C(F)(F)F.c1coc(CN2CCC3(CCOCC3COCC3CC3)CC2)c1 (stereo not given) | -46.4
33 | CCN(Cc1ccncc1)C(=O)CCn1c(C)cc2ccccc21 | -6.043
34 | COc1cccc2c1OCC(C(=O)N(Cc1ccncc1)CC(C)C)C2 (stereo not given) | -1.678
35 | Cc1nn(C)c2nc(O)cc(C(F)(F)C(F)(F)F)c12 | 1.264
36 | CCc1ccc2c(C3CN(CC4CCC4)C3)ncn2c1.O=C(O)C(F)(F)F | 1.201
37 | O=C(NC1CCc2ccccc2C1)N1CCN(C(=O)C2CCC2)CC1 (stereo not given) | -14.39
38 | CC(C)NS(=O)(=O)c1cc(C(=O)O)cc(-c2ccc(CN(C)C)cc2)c1 | -14.22
39 | COc1ccc(F)c(NCc2cnn(C3CCS(=O)(=O)C3)c2)c1 (stereo not given) | 7.936
40 | Cc1nc(C2CCCN2CC(=O)N2CCCc3ccccc32)no1 (stereo not given) | -7.265
41 | O=C(c1ccccc1OC1CCCC1)N1CCCC(n2cncn2)C1 (stereo not given) | 131.9
42 | Cc1cccc(CN2CCc3ncnc(NC4CCC4)c3CC2)n1.O=C(O)C(F)(F)F.O=C(O)C(F)(F)F | 78.48
43 | COC(=O)c1ccc(N2CCN(C(=O)c3ccncc3)C(C)C2)cc1 (stereo not given) | -9.258
44 | Cc1cnc(N2CCc3cc(C(=O)O)c(N(C)C)nc3CC2)nc1.O=C(O)C(F)(F)F | 100.3
45 | CCn1ccnc1CN1CCCC(CO)(Cc2cccc(OC)c2)C1 (stereo not given) | 5.509
46 | Cc1noc(C)c1C(=O)NCC1CCCCN1Cc1ccccc1 (stereo not given) | 1.84
47 | c1ccc(-c2noc(CCCN3CCCC3Cn3cncn3)n2)cc1 (stereo not given) | 100.9
48 | CCCc1nn(C2CCN(C(C)C)C2=O)c(=O)o1 (stereo not given) | -9.274
49 | c1coc(CN2Cc3nccn3CC(Cn3cncn3)C2)c1 (stereo not given) | 1.02
50 | Cc1cccc(C(C(=O)NCCCc2ccccn2)N(C)C)c1 (stereo not given) | 0.3434
51 | CCCc1n[nH]c(C2CN(Cc3nnc(C4CC4)o3)CCO2)n1 (stereo not given) | -2.84
52 | CN(CC(=O)NCC(C)(C)c1ccc2c(c1)OCO2)c1cnccn1 | -4.592
53 | Cc1noc(C)c1CN1CCC2(CC1)NC(=O)CC2c1cnn(C)c1 (stereo not given) | 100
54 | Cc1nccc([C@@H]2C[C@@H]3CCN(S(=O)(=O)N(C)C)C[C@H]3O2)n1 | 88.34

Row | Structure (SMILES) | Percent Effect [%]
55 | COCCN(C)C[C@H]1C[C@@H](CO)CN(C(=O)c2ccn(C)c(=O)c2)C1 | 96.22
56 | COc1nc(N2CCC(CC(N)=O)CC2)ncc1Br | 4.929
57 | Cc1ccc2c(n1)N(CCN(C)C)CCN(C(=O)c1ccoc1)C2.O=C(O)C(F)(F)F.O=C(O)C(F)(F)F | 2.564
58 | CCC(CC)c1cc(CNC(=O)N2CCOCC2CC)on1 (stereo not given) | 8.113
59 | COC1(CNS(=O)(=O)c2ccccc2Cl)CCSC1 (stereo not given) | -2.993
60 | CCN(CC)CCNC(=O)CCc1c(C)nn(-c2ccccc2Br)c1C | 111.1
61 | COC(=O)CC1CCN(C(=O)c2ccccc2-n2nnnc2C)CC1 | 87.7
62 | CCCC(Cn1cnc(-c2ccccc2)c1-c1cncn1CC)N(C)C (stereo not given) | 8.465
63 | Cc1cc(-c2cnc(NC3CCCC3)nc2-c2ccco2)on1 | 111.9
64 | CCOCCCNc1nc2c(s1)c(C)nn2C | 6.024
65 | CCC1(CO)CCN(C(=O)c2cc(COc3ccccc3F)[nH]n2)CC1 | 118.9
66 | Cc1cncc(C(=O)N2CCO[C@H]3[C@H](OCCN(C)C)CC[C@@H]32)c1.O=C(O)C(F)(F)F.O=C(O)C(F)(F)F | 111.8
67 | Cc1cc(=O)n(CCNS(=O)(=O)c2ccccc2)cn1 | 113.1
68 | O=C(c1cc2c(s1)CCN2C(=O)C1CC1)N1CCCC1 | -2.581
69 | Cc1ccccc1S(=O)(=O)NC(=O)C1(c2cccc(Cl)c2)CC1 | 3.29
70 | CC(C)CN1CC2(CCN(C(=O)C(O)c3cccc(Cl)c3)CC2)CC1=O (stereo not given) | 4.909
71 | CC(C)SCC(=O)N1Cc2cnc(-c3ccccc3)nc2C1 | 3.989
72 | O=C(CCO)N1C[C@H]2CC[C@@H]1CN(C1Cc3ccccc3C1)C2 | 7.309
73 | CC(CNC(=O)Nc1ccc(C#N)cc1)N1CCc2ccccc21 (stereo not given) | 15.75
74 | CN1C(=O)C(C)(C)COc2cc(NS(=O)(=O)Cc3ccccc3)ccc21 | 11.42
75 | Cc1ccc(OC2(C(=O)O)CCN(C/C=C/c3ccco3)CC2)c(C)n1 | -5.357
76 | CN(Cc1csc(-c2cccs2)n1)Cc1cccnc1N | 16.69
77 | CC(Cn1cccn1)NC(=O)N(C)Cc1ccc(Cl)s1 (stereo not given) | -9.644
78 | COc1c(CNCc2cccnc2OC2CCCC2)c(C)nn1C | 10.48
79 | CC(=O)N1CCC(n2nccc2-c2cnc(N3CCCC3)nc2)CC1 | 98.34
80 | CCC(CO)N(Cc1ccco1)C(=O)c1ccc(F)cc1Cl (stereo not given) | -20.92
81 | Cc1cc(NCC2CCCO2)cc(=O)n1C (stereo not given) | 135.4

Row | Structure (SMILES) | Percent Effect [%]
82 | O=C(NC1CCCN(c2ccc(OC(F)F)cc2)C1)c1cnccn1 (stereo not given) | -2.478
83 | COCCN(C)C[C@@H]1CN(C(=O)c2cccc(C(F)(F)F)c2)C[C@@H]1CO | -9.662
84 | Cc1[nH]ccc1C(=O)N1CCC(c2nnc(Cn3ccnc3)n2C)CC1 | 6.251
85 | Cc1cc(C(=O)N2CCCC2)ccc1NCC(=O)N1CCOCC1 | 96.96
86 | COCc1cccc(NC(=O)N(C)Cc2ncc(C)c(OC)c2C)c1 | -2.673
87 | Cc1cncc(C(=O)N2CC[C@@H]3[C@H]2CCC(=O)N3CCN(C)C)c1.O=C(O)C(F)(F)F.O=C(O)C(F)(F)F | -10.7
88 | CCCOc1ccc(CNc2cncc(-n3cccn3)n2)cc1 | 92.88
89 | NC(=O)c1cc(-n2cc(-c3cccc(C(=O)O)c3)cn2)cs1 | -1.419
90 | Cc1nc2ccccn2c1CN(Cc1cccnc1)CC1CCCO1 (stereo not given) | -2.807
91 | COc1cccc(OC2CN(C(=O)Cn3nc4ccccc4n3)C2)c1 | -0.01054
92 | Cn1cnc2c1CCN(Cc1cccc(OCC(N)=O)c1)C2 | -0.9151
93 | CN(C)C(=O)N1CC2(CCOCC2)c2cc(NC(=O)CCO)ccc21 | -8.643
94 | CNC(=O)[C@H]1C[C@@H]2CN(S(=O)(=O)c3ccc(C)c(F)c3)C[C@@H]2N1C.O=C(O)C(F)(F)F | -6.907
95 | COCCOCC(=O)NC(C#N)c1c(F)cccc1Cl (stereo not given) | -1.788
96 | COCC(C)N(C)C(=O)CCc1c(C)nc2c(C#N)cnn2c1C (stereo not given) | -1.234
97 | CC(C)(C)n1nc(C2CC2)cc1C(=O)NC1CCN(CC(N)=O)CC1 | 124.1
98 | O=c1[nH]cc(N2CCOCC2)c(=O)[nH]1 | 76.31
99 | COCCN(Cc1nccs1)C(=O)c1c(C)cc(C)[nH]c1=O | -6.144
100 | Cc1cc(N2CCOC(c3ccc(C(N)=O)cn3)C2)ncn1 (stereo not given) | 105.9
101 | CC1COCCN1C(=O)c1cccc(OCc2cscn2)c1 (stereo not given) | -3.154
102 | Cc1cc(C)nc(N2CCC(c3nnc(CN(C)C)n3C3CC3)CC2)n1 | -32.06
103 | CN(C)CCO[C@H]1CN(Cc2ccoc2)[C@@H]2COC[C@H]12.O=C(O)C(F)(F)F.O=C(O)C(F)(F)F | -9.926
104 | CCOCC1CN(Cc2ccco2)Cc2nccn2C1.O=C(O)C(F)(F)F (stereo not given) | 99.94
105 | Cc1noc(C)c1CC(=O)N1CCCC(n2ccnc2C)C1 (stereo not given) | 104.6
